Experimental data published in PubChem BioAssay (NCATS).
Inconclusive results are not listed. Entries that show only a call come without a potency. Calls of active or inactive are those of the source. Unless noted, calls come from the whole dose curve; as a rule, active = well fitted curve in the direction sought with a large enough effect; inconclusive = small, poorly fitted or top-dose-only effect, or another doubt; inactive = no such curve, though single readings can be large; an effect the other way counts as inactive or inconclusive.

Experiments:
[1] = qHTS assay for small molecule agonists of retinoid X receptor alpha signaling (AID 588544; calls by dose curve); settings: HEK293T RXRa-UAS-bla, beta-lactamase reporter, 18 h; 530 nm emission
[2] = target: Retinoic acid receptor RXR-alpha (Homo sapiens) (UniProt P19793); assay: as above; settings: HEK293T RXRa-UAS-bla, beta-lactamase reporter, 18 h; series mostly up to 76.7 µM
[3] = target: Thyroid hormone receptor beta (Homo sapiens) (UniProt P10828); assay: qHTS assay for small molecule agonists of thyroid hormone receptor beta signaling (AID 588545; calls by dose curve); settings: TR-UAS-bla GripTite HEK 293, beta-lactamase ratio, agonist mode, 18 h, percent of T3 response, DMSO as zero; series mostly up to 76.7 µM
Procedure, shortened: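 TR-UAS-bla-GripTite HEK 293 cells in medium with 2% charcoal/dextran FBS, 0.1 mM NEAA and 1 mM sodium pyruvate were treated with titrated compounds for 18 hrs at 37 C. Beta-lactamase reporter was read with CCF4 dye (ex 405, em 460/530 nm); EC50 from Hill fits.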

[4] = qHTS assay for small molecule antagonists of retinoid X receptor alpha signaling (AID 588546; active = well fitted inhibition curve with a large enough effect in the signal ratio, with a control signal flat, not every such curve was filed as active; the % refers to the signal ratio;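 note: cells stimulated with 9-cis-retinoic acid as agonist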); settings: HEK293T RXRa-UAS-bla, beta-lactamase ratio, antagonist mode; measured here: W530 green channel, cytotoxicity proxy
Procedure, shortened: (§1)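 Beta-lactamase reporter inhibition, read as CCF4 fluorescence ratio (ex 405, em 460/530 nm) after 2 h at RT. HEK293T UAS-bla cells, 2500/well, were stimulated with 9-cis-RA at 500 or 100 nM final alongside test compound for 18 h at 37 C.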

[5] = target: Retinoic acid receptor RXR-alpha (Homo sapiens) (UniProt P19793); assay: as above; settings: HEK293T RXRa-UAS-bla, beta-lactamase ratio, antagonist mode
Procedure, shortened: as §1

[6] = target: Thyroid hormone receptor beta (Homo sapiens) (UniProt P10828); assay: qHTS assay for small molecule antagonists of thyroid hormone receptor beta signaling (AID 588547; active = well fitted inhibition curve with a large enough effect in the signal ratio, with a control signal flat, not every such curve was filed as active; the % refers to the signal ratio;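 note: cells stimulated with 0.4 nM T3 agonist during compound exposure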); settings: TR-UAS-bla HEK293, beta-lactamase ratio, antagonist mode, 18 h
Procedure, shortened: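 Inhibition of T3-driven (0.4nM final) beta-lactamase reporter activity was measured over 0.59 nM to 92 uM compound after 18 h at 37 C. The cells were GripTite HEK293 TR-UAS-bla in charcoal/dextran-stripped serum, with CCF4 ratio read-out and IC50 from Hill fits.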

[7] = target: Voltage-gated inwardly rectifying potassium channel KCNH2 (Homo sapiens) (UniProt Q12809); assay: qHTS Assay for Small Molecule Inhibitors of the Human hERG Channel Activity (AID 588834); settings: U2OS BacMam hERG, FluxOR thallium flux fluorescence; series mostly up to 92.2 µM;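 note: top concentration of the series differs between compounds; lower thallium flux fluorescence means stronger hERG block; nearly all actives have a fitted effect of over 50% in size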
Procedure, shortened: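 Blockade is seen as reduced FluxOR thallium-flux fluorescence in U2OS cells expressing hERG from a BacMam construct, in Opti-MEM with 2% FCS. Concentration-response data fitted to the Hill equation for AC50.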

[8] = qHTS assay for small molecule activators of the p53 signaling pathway (AID 651743; active = well fitted activation curve with a large enough effect in the signal ratio, not every such curve was filed as active; the % refers to the signal ratio); settings: HCT-116 p53RE-bla, beta-lactamase FRET ratio, 16 h; stronger effect = higher value
Procedure, shortened: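 Screen for p53 pathway agonists uses stably transfected p53RE-bla HCT-116 cells, 4,000 per well, treated 16 h at 37 C with compounds in DMSO.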

[9] = qHTS assay for small molecule activators of the nuclear factor-kappa B (NF-kB) signaling pathway (AID 651749; active = well fitted activation curve with a large enough effect in the signal ratio; the % refers to the signal ratio); settings: NF-kB-bla ME-180 cells, beta-lactamase FRET ratio, 16 h; stronger effect = higher value
Procedure, shortened: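 Stably transfected ME-180 line; NF-kB response element upstream of beta-lactamase. Treatment: compound or DMSO, 16 hr. Detection: fluorescent FRET substrate.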

[10] = qHTS assay for small molecule disruptors of the mitochondrial membrane potential - 1 hr assay (AID 651754; calls by dose curve; note: nearly all actives have a fitted effect of over 35% in size); settings: series mostly up to 92.2 µM
Procedure, shortened: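 Steps: seed HepG2 cells and let attach overnight; pin-transfer compound or vehicle; incubate 1 hr at 37C; add Mito-MPS dye for 30 min; read two-channel fluorescence for monomer and aggregate forms.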

[11] = qHTS assay for small molecule disruptors of the mitochondrial membrane potential - 5 hr assay (AID 651755; calls by dose curve; note: nearly all actives have a fitted effect of over 40% in size); settings: JC-1-type ratio dye; series mostly up to 92.2 µM
Procedure, shortened: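 HepG2, 2,000 cells/well, overnight attach; cpd or DMSO 5 hr, 37C/5% CO2; Mito-MPS 30 min 37C; fluor 490/535 + 540/590 nm.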

[12] = target: Tumor necrosis factor (Homo sapiens) (UniProt P01375); assay: qHTS assay to identify small molecules that stimulate Tumor Necrosis Factor-alpha (TNF-alpha) secretion (AID 651757; active = well fitted curve in the direction sought with a large enough effect in the signal ratio; the % refers to the signal ratio); settings: Human cells, HTRF 665/615 ratio; series mostly up to 92.2 µM
Procedure, shortened: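 Secreted TNF-alpha from compound-treated THP-1 cells (17 hrs, 37 C) was quantified with a homogeneous time-resolved fluorescence antibody assay.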

[13] = qHTS assay for environmental chemicals that activate the Aryl hydrocarbon Receptor (AhR) signaling pathway (AID 651777); settings: 1A2-DRE human hepatoma cells, luciferase, 24 h; activation: stronger effect = higher value; note: nearly all actives have a fitted effect of over 15% in size
Procedure, shortened: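 1A2-DRE human hepatoma reporter line; 1,200 cells/well; cmpd or DMSO 24 h, 37 C/5% CO2; One-Glo 30 min RT; luciferase lum.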

[14] = target: Peroxisome proliferator-activated receptor alpha (Homo sapiens) (UniProt Q07869); assay: qHTS assay for small molecule agonists of the peroxisome proliferator-activated receptor alpha (PPARalpha) signaling pathway (AID 651778); settings: PathHunter PPARalpha complementation, chemiluminescence, 6 h; stronger effect = higher value
Procedure, shortened: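 Chemiluminescence from complemented enzyme reported PPARalpha activation in cells after 6 hr of compound treatment at 37 C. The detection reagent was incubated for 60 min at room temperature, and compounds were scored as agonists.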

[15] = target: Nuclear receptor ROR-gamma (Homo sapiens) (UniProt P51449); assay: qHTS assay for small molecule antagonists of the retinoid-related orphan receptor gamma (ROR-gamma) signaling pathway (AID 651802); settings: ROR-gamma antagonist cell reporter assay; series mostly up to 92.2 µM;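 note: CHO cells with doxycycline-induced ROR-gamma expression; nearly all actives have a fitted effect of over 60% in size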
Procedure, shortened: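 Antagonism is scored as a fall in luminescence from a RORE-luciferase reporter in CHO cells expressing ROR under a TET-inducible promoter, measured 16hr after doxycycline induction in the presence of compound.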

[16] = qHTS assay for small molecule agonists of the antioxidant response element (ARE) signaling pathway measured by Nrf2-dependant transcriptional activity (AID 720636; active = well fitted curve in the direction sought with a large enough effect in the repeat runs; an effect the other way counts as inactive or inconclusive;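 note: HepG2 cells with an ARE-driven luciferase reporter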); settings: ARE-luc HepG2, Nrf2 luciferase reporter, 16 h; series mostly up to 92.4 µM
Procedure, shortened: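 Cells: ARE-luc HepG2 with Nrf2-responsive luciferase. Medium contained 1% dialyzed FBS. Compound exposure lasted 16 hr at 37 C and 5% CO2, followed by ONE-Glo luciferase detection.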

[17] = qHTS assay for small molecule antagonists of the retinoid-related orphan receptor gamma (ROR-gamma) signaling pathway - cell viability counter screen (AID 720652; active = well fitted curve in the direction sought with a large enough effect in the repeat runs; an effect the other way counts as inactive or inconclusive;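 note: CHO reporter cells with doxycycline-induced ROR-gamma expression; compound exposure lasted 16 hr before ATP read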); settings: RORgamma reporter cell line viability counter screen; series mostly up to 92.2 µM
Procedure, shortened: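 Cytotoxicity is quantified via intracellular ATP (CellTiter-Glo luminescence) in doxycycline-induced CHO ROR response element-luciferase reporter cells treated with compound for 16 hr at 37 C, 5% CO2.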

[18] = qHTS assay for small molecule agonists of the antioxidant response element (ARE) signaling pathway measured by Nrf2-dependant transcriptional activity - cell viability counter screen (AID 720653; active = well fitted curve in the direction sought with a large enough effect in the repeat runs; an effect the other way counts as inactive or inconclusive); settings: ARE-bla HepG2 viability, CellTiter-Glo ATP luminescence, 16 h; stronger effect = lower value
Procedure, shortened: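 Cytotoxicity counter screen: intracellular ATP quantified by CellTiter-Glo luminescence in the same ARE-bla HepG2 plates, after 16 h compound exposure and a 2 h beta-lactamase substrate step.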

Chain of Nuclear receptor ROR-gamma (Homo sapiens) (P51449 whole entry, looked up): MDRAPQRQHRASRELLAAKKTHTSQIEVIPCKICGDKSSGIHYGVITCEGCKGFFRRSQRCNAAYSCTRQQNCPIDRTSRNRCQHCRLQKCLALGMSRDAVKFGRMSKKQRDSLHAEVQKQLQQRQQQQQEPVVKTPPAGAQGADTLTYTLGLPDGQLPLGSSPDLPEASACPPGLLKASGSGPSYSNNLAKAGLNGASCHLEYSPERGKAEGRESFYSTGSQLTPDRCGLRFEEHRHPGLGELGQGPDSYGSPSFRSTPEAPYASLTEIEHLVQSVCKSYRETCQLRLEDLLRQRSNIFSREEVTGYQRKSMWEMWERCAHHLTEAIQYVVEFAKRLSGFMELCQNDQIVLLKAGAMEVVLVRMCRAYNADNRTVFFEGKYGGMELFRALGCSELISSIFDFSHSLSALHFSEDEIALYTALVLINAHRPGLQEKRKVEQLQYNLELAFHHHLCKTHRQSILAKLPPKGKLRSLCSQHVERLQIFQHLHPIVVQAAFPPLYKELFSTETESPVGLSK
Chain of Thyroid hormone receptor beta (Homo sapiens) (P10828 whole entry, looked up): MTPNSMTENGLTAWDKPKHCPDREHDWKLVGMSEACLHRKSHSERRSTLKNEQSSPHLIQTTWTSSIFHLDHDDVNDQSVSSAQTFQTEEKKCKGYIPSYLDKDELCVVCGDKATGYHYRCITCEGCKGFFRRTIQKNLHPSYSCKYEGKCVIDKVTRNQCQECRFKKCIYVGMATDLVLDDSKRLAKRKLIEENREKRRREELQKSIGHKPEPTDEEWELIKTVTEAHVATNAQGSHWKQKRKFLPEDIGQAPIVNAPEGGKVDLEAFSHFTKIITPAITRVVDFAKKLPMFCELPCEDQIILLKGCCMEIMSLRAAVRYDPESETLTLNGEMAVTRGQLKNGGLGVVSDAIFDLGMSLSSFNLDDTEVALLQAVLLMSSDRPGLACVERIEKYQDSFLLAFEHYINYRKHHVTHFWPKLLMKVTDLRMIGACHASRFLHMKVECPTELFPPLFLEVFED
Chain of Voltage-gated inwardly rectifying potassium channel KCNH2 (Homo sapiens) (Q12809 whole entry, looked up): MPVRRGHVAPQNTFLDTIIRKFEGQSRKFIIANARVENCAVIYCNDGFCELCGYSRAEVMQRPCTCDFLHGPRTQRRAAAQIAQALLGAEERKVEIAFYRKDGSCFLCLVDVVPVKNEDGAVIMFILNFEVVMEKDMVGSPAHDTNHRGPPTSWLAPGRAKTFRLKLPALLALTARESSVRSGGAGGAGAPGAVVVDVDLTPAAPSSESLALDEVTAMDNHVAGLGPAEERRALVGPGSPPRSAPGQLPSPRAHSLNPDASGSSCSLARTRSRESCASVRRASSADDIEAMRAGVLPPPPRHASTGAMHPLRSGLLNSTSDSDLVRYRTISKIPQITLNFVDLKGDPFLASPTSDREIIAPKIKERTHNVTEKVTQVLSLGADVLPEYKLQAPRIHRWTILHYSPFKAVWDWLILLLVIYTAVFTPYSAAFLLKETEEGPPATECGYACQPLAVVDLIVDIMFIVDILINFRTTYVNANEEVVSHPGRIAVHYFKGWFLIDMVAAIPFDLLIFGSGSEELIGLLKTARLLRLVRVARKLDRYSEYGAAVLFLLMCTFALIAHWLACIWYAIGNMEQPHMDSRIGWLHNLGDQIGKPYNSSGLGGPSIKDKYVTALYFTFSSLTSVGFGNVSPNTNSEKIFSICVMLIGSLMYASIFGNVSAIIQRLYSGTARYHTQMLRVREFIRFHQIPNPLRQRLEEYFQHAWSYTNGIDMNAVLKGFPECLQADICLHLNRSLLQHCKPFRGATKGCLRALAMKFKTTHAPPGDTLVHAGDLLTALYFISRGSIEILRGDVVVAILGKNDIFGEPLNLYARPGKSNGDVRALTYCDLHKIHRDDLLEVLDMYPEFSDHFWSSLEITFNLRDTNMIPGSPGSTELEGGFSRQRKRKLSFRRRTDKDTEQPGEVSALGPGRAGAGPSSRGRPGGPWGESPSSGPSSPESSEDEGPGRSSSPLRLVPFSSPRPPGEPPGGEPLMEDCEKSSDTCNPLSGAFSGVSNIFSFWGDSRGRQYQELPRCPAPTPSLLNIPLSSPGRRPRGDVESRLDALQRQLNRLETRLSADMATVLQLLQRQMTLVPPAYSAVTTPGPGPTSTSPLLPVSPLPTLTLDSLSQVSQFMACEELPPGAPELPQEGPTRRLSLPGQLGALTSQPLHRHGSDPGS
Chain of Tumor necrosis factor (Homo sapiens) (P01375 whole entry, looked up): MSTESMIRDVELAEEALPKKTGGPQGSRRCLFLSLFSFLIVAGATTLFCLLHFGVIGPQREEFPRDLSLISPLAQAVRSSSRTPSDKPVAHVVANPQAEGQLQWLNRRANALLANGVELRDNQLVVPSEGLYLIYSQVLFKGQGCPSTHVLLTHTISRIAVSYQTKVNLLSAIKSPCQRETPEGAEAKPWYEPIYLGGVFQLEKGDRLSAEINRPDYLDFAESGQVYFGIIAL
Chain of Peroxisome proliferator-activated receptor alpha (Homo sapiens) (Q07869 whole entry, looked up): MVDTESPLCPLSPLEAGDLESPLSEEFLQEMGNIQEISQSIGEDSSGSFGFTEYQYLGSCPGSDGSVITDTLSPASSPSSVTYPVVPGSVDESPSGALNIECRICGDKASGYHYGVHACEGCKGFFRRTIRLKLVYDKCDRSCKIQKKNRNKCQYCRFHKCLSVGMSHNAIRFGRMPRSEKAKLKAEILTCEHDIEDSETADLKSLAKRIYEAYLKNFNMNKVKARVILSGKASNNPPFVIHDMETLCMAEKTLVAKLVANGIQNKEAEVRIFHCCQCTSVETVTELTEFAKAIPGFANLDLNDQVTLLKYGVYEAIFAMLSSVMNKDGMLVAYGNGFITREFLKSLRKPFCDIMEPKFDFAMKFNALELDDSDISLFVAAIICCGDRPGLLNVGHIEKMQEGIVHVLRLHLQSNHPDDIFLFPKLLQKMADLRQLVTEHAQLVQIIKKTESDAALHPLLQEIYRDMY
Chain of Retinoic acid receptor RXR-alpha (Homo sapiens) (P19793 whole entry, looked up): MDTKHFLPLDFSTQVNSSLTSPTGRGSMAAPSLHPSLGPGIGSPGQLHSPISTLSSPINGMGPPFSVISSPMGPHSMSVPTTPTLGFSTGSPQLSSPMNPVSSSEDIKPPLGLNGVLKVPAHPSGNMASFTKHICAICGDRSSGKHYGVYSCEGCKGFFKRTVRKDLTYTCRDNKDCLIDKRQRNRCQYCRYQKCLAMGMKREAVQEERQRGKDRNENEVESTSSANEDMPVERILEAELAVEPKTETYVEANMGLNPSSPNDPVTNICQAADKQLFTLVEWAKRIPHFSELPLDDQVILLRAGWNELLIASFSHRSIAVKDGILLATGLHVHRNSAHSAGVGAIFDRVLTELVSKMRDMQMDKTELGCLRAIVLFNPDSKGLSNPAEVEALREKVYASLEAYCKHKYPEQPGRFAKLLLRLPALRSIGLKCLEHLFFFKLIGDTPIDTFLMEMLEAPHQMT

Row | Compound | max response [1] [%] | outcome [2] | outcome [3] | max response [4] [%] | max response [5] | activity change % (negative = inhibition) [6] | Potency [7] | activation [8] | activation [9] | Potency [10] | Potency [11] | Potency [12] | activation [13] | max response [14] | Potency [15] | outcome [16] | Potency [17] | max response [18]
1 | Cc1ccc(Cl)cc1N | 3.01 | inactive | inactive | -7.87 | 0.248% (inactive) | -4.43% (inactive) | inactive | 0.545% (inactive) | 0.369% (inactive) | inactive | inactive | inactive | -0.729% (inactive) | -6.36% (inactive) | inactive | inactive | inactive | –
2 | BrC(Br)C(Br)Br | -10.8 | inactive | inactive | -6.63 | -0.43% (inactive) | 0.66% (inactive) | inactive | -2.69% (inactive) | 2.53% (inactive) | inactive | inactive | inactive | -0.0804% (inactive) | 6.41% (inactive) | inactive | inactive | inactive | –
3 | O=C1C=CCCC1 | 8.41 | inactive | inactive | -1.74 | -1.33% (inactive) | -3.89% (inactive) | inactive | -3.28% (inactive) | -0.0951% (inactive) | inactive | inactive | inactive | 0.397% (inactive) | 2.89% (inactive) | inactive | inactive | inactive | 4.99% (inactive)
4 | CCC1CO1 (centres undefined) | -15.4 | inactive | inactive | -10.7 | -1.32% (inactive) | -15.4% (inactive) | inactive | -2.66% (inactive) | -0.443% (inactive) | inactive | inactive | inactive | 0.0109% (inactive) | -1.3% (inactive) | inactive | inactive | inactive | 1.19% (inactive)
5 | O=C(O)c1ccc(Cl)cc1Cl | -11.4 | inactive | inactive | -6.82 | 2.21% (inactive) | -8.73% (inactive) | inactive | -4.73% (inactive) | -0.499% (inactive) | inactive | inactive | inactive | -0.705% (inactive) | -5.53% (inactive) | inactive | inactive | inactive | –
6 | CCCCCCCN | -16.2 | inactive | inactive | 3.38 | -5.49% (inactive) | 3.05% (inactive) | inactive | -0.0412% (inactive) | – | inactive | inactive | inactive | -0.576% (inactive) | -4.9% (inactive) | inactive | inactive | inactive | -1.43% (inactive)
